Records with an inconclusive call do not appear. A call without a number means that no potency is given here. The source made the active and inactive calls. Calls come from the whole dose curve; as a rule, active = well fitted curve in the direction sought with a large enough effect; inconclusive = small, poorly fitted or top-dose-only effect, or another doubt; inactive = no such curve, though single readings can be large; an effect the other way counts as inactive or inconclusive.
test: qHTS of pediatric cancer cell lines to identify multiple opportunities for drug repurposing: Confirmatory screen for TC32 cells (AID 1347118); settings: TC32 Ewing sarcoma cells viability qHTS; series mostly up to 45.9 µM;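 note: cells exposed to compound for 48 h before the read; nearly all actives have a fitted effect of over 65% in size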; note: potency is the fitted concentration of half-maximal effect
Outline: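 TC32 cells, 500-1,000/well in growth medium, compound-treated 48 h at 37 °C; viability from CellTiter-Glo luminescence. Primary screen: MIPE 11-point (0.78 nM–46 µM final), NPC 8-point (0.59 nM–46 µM final); confirmatory at 11-point dilutions.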

Structure (SMILES) | Potency
N#Cc1c(C2CCNCC2)cc(-c2c(O)cccc2OCC2CC2)nc1N | inactive
O=C(O)C[C@H](O)C[C@H](O)C=Cc1c(C2CC2)nc2ccccc2c1-c1ccc(F)cc1 | 2930 nM (active)
O=C(O)c1ccc(Nc2ncc3c(n2)-c2ccc(Cl)cc2C(c2c(F)cccc2F)=NC3)cc1 | 1470 nM (active)
Cn1cc(-c2cnn3c(N)c(Br)c([C@H]4CCCNC4)nc23)cn1 | 5850 nM (active)

test: qHTS of pediatric cancer cell lines to identify multiple opportunities for drug repurposing: Confirmatory screen for control Hh wild type fibroblast cells (AID 1347121); settings: viability qHTS; series mostly up to 45.9 µM; note: nearly all actives have a fitted effect of over 70% in size
Outline: (§1)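 Cells (500-1,000/well) in growth media were settled 5 h at 37 degrees C, then given compounds for 48 h. Viability was read as CellTiter-Glo luminescence. Primary runs used MIPE at 11 points (0.78 nM-46 µM) and NPC at 8 points (0.59 nM-46 µM); follow-ups used 11 points.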

Structure (SMILES) | Potency
CCc1cnn2c(NCc3ccc[n+]([O-])c3)cc(N3CCCC[C@@H]3CCO)nc12 | inactive
N#Cc1c(C2CCNCC2)cc(-c2c(O)cccc2OCC2CC2)nc1N | inactive
O=C(O)c1ccc(Nc2ncc3c(n2)-c2ccc(Cl)cc2C(c2c(F)cccc2F)=NC3)cc1 | inactive

test: qHTS of pediatric cancer cell lines to identify multiple opportunities for drug repurposing: Confirmatory screen for U-2 OS cells (AID 1347122); settings: U-2 OS osteosarcoma cell viability; series mostly up to 45.9 µM; note: nearly all actives have a fitted effect of over 65% in size; note: potency is the fitted concentration of half-maximal effect
Outline: as §1

Structure (SMILES) | Potency
CCc1cnn2c(NCc3ccc[n+]([O-])c3)cc(N3CCCC[C@@H]3CCO)nc12 | inactive
O=C(C=Cc1ccc(CN(CCO)CCc2c[nH]c3ccccc23)cc1)NO | 165 nM (active)
Cn1cc(-c2cnn3c(N)c(Br)c([C@H]4CCCNC4)nc23)cn1 | 2930 nM (active)

test: qHTS of pediatric cancer cell lines to identify multiple opportunities for drug repurposing: Confirmatory screen for RD cells (AID 1347124); settings: RD rhabdomyosarcoma cell viability; series mostly up to 45.9 µM;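 note: cells exposed to compound for 48 h before viability readout; nearly all actives have a fitted effect of over 65% in size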; note: potency is the fitted concentration of half-maximal effect
Outline: as §1

Structure (SMILES) | Potency
CC(=O)N1CCN(c2ccc(OCc3nn(C)c(C)c3-c3cccc4c(CCCOc5cccc6ccccc56)c(C(=O)O)n(Cc5cccnc5)c34)cc2)CC1 | inactive
CCc1cnn2c(NCc3ccc[n+]([O-])c3)cc(N3CCCC[C@@H]3CCO)nc12 | inactive
O=C(O)C[C@H](O)C[C@H](O)C=Cc1c(C2CC2)nc2ccccc2c1-c1ccc(F)cc1 | 11700 nM (active)
Cn1cc(-c2cnn3c(N)c(Br)c([C@H]4CCCNC4)nc23)cn1 | inactive

test: qHTS of pediatric cancer cell lines to identify multiple opportunities for drug repurposing: Confirmatory screen for Rh18 cells (AID 1347125); settings: Rh18 rhabdomyosarcoma cells, viability; series mostly up to 45.9 µM; note: nearly all actives have a fitted effect of over 55% in size; note: potency is the fitted concentration of half-maximal effect
Outline: as §1

Structure (SMILES) | Potency
CC(=O)N1CCN(c2ccc(OCc3nn(C)c(C)c3-c3cccc4c(CCCOc5cccc6ccccc56)c(C(=O)O)n(Cc5cccnc5)c34)cc2)CC1 | inactive
N#Cc1c(C2CCNCC2)cc(-c2c(O)cccc2OCC2CC2)nc1N | inactive
O=C(O)C[C@H](O)C[C@H](O)C=Cc1c(C2CC2)nc2ccccc2c1-c1ccc(F)cc1 | 3690 nM (active)
O=C(C=Cc1ccc(CN(CCO)CCc2c[nH]c3ccccc23)cc1)NO | 233 nM (active)
Cn1cc(-c2cnn3c(N)c(Br)c([C@H]4CCCNC4)nc23)cn1 | inactive

— PubChem BioAssay (NCATS)
